Screening results from PubChem.
Rows were chosen to be rich in hits. Some 4.6% of all compounds tested hit in one or more screens of this group.
TRHR enhancer: TRH receptor (human) allosteric enhancement. P34981. TRHR cells, fluo-8 calcium fluorescence, EC20 TRH enhancement. enhancement, % at 2 µM. 360,000 tested, 0.66% active. AID 493056; in the data active = enhancement above about 30%; note: 0% is about no effect
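Enhancer read-out: after compound pinning and an initial kinetic agonist-mode read, an EC20 of TRH (10 nM final) was injected and fluo-8 calcium signal (Ex 480/Em 530) followed at 1 s/cycle for 100 cycles in TRHR-expressing cells.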
D1 antag: blocks dopamine activation of the human D1 receptor. activity change, negative = inhibition, % at 10 µM. HEK293 TREx D1 cells, calcium flux, dopamine EC80; active compounds read low. P21728. 360,000 tested, 3.2% active; in the data active = activity change below about -30%; note: % is set by controls: 0 for no effect and ±100 for the full control effect
Target sequence (P21728 whole entry, looked up): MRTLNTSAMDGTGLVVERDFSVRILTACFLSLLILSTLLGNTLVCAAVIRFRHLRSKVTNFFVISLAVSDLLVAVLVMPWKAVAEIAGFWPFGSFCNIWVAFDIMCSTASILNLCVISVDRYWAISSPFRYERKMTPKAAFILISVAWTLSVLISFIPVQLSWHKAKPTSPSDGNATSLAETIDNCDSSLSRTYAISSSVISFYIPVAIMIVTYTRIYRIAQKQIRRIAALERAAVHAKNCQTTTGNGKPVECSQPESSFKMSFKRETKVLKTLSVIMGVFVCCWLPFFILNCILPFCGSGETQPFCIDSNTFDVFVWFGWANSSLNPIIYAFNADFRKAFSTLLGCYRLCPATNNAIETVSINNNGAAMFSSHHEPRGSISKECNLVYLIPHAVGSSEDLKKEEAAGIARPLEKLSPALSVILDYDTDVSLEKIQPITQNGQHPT
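Kinetic fluorescence of a calcium dye serves as the read-out. D1-expressing Hek293 Trex cells, induced overnight at 30 C, are exposed to compound for 180 s before an EC80 dopamine addition, then read 180 s further.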
D1 agonist: agonists of human D1 dopamine receptor. P21728. HEK293 T-REx D1 cells, calcium flux, agonist mode. activation, % at 2 µM. 360,000 tested, 1% active; note: 0% is about no effect
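Tetracycline-induced HEK293 TREx D1 cells, force-coupled to calcium signalling, were dye-loaded with a no-wash calcium kit. Compound was pin-added after a 10 s baseline. Fluorescence was read kinetically at 1 cycle/s for 180 s, with calcium rises flagged as agonism.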
D1 PAM: potentiators of human D1 dopamine receptor | P21728 | HEK293 TREx D1 cells, calcium flux, dopamine EC20 potentiation | potentiation, % at 10 µM | 360,000 tested, 0.036% active | AID 504651; in the data active = potentiation above about 30%; note: 0% is about no effect
TRHR agonist: activates the human TRH receptor; P34981; TRHR cells, calcium flux fluo-8, FDSS agonist mode; activation, % at 2 µM; 360,000 tested, 0.18% active; AID 493084; note: 0% is about no effect
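In this calcium-flux screen, cells bearing human TRHR are dye-loaded with fluo-8, baselined for 10 cycles, then exposed to library compounds; positive kinetic calcium responses during the agonist phase mark hits, with TRH as control.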
* hit, by the source's call; . = no result shown; ! = not active in a repeat. Cut-off read from the data, not from the text of the source, unless noted: active = activation above about 30%; inactive = the rest.

SMILES	TRHR enhancer	D1 antag	D1 agonist	D1 PAM	TRHR agonist
Cc1ccc(COc2ccc3c(c2)OCO3)cc1	8.5	-11.3	4.1	-7.8	0.0
Cc1ccc2nc(NCc3ccccc3)c(C=NCc3ccccc3)c(=O)n2c1	-0.2	2.8	23.3	-2.2	0.6
CCOC(=O)CCn1nc(C)c2c(C)n(-c3ccccc3)nc2c1=O	14.5	19.4	0.4	-3.3	0.4
COc1ccc(CCNC(=O)c2cc(-c3ccc(C)cc3O)n[nH]2)cc1OC	28.2	-0.7	4.0	-3.8	-0.1
COc1ccccc1N1CCN(S(=O)(=O)c2ccc(-c3ccno3)cc2OC)CC1	6.2	-7.1	-0.8	-1.4	-0.6
Cc1cccc(NCc2nnc3n2CCCCC3)c1C	-9.0	13.8	0.9	-1.5	-0.1
CCOC(=O)COc1cc(C)c(Cl)cc1C(=O)c1ccn2nc(-c3ccc(OC)cc3)cc2n1	-1.2	-0.2	-0.5	2.6	0.4
CCCCN(C)CC(O)Cn1cc(/C=C/C(=O)c2ccc(OC)c(OC)c2)c2ccccc21 (stereo not drawn)	-5.4	-7.5	63.1*	-3.0	22.5
CCOc1nc(Nc2ccc(OC)cc2OC)nc(OCC)n1	-4.5	-30.8*	6.0	-5.2	0.0
CCN1C(=O)C(Cc2nc3ccccc3c(=O)n2-c2ccccc2)c2ccccc21 (stereo not drawn)	5.6	-53.9*	1.9	-1.5	-0.4
Cc1cc(C)c2cc3c(N)c(C(=O)N4CCc5ccccc5C4)sc3nc2c1	11.3	9.1	2.2	-5.4	0.3
CCn1c(-c2ccc(S(=O)(=O)N3CCOCC3)cc2)csc1=Nc1ccc(C)c(Cl)c1	18.8	-36.7*	1.5	-4.4	-0.5
O=C(Nc1nnc(SCc2ccccc2)s1)C1=COCCO1	-5.5	-4.1	4.1	-3.7	1.2
Cc1ccc(C)c(Cn2c3ccccc3c3cnn(CC(=O)NC(C)CCc4ccccc4)c(=O)c32)c1 (stereo not drawn)	5.0	-1.2	1.0	-3.3	-2.2
Cc1nn(-c2ccccc2)c2sc(C(=O)NC3CCCCC3)cc12	-2.3	-51.6*	2.0	-3.0	0.0
O=C(OCn1nnc2ccccc2c1=O)c1cc2ccccc2o1	-2.3	-31.7*	1.8	-5.2	-0.4
CC(C)CC(=O)NCc1nc2cccnc2n1Cc1ccccc1	13.8	10.3	0.3	-5.5	0.2
Cc1cc(C(C#N)c2ccc(Cl)cc2)c(Cl)cc1NC(=O)c1cc(I)cc(I)c1O (stereo not drawn)	-7.0	-33.3*	12.8	-6.8	1.1
Cc1[nH]n(C2=NCCS2)c(=O)c1N=Nc1cccc(C(F)(F)F)c1	-4.6	5.3	61.6*	-4.0	6.9
O=C(CSc1nc(=O)[nH]c2c1CCC2)NCc1ccc(F)cc1	2.6	.	1.3	0.6	0.0
COc1ccc(C(=O)NC2CC2)cc1OC1CCN(Cc2ccccc2O)CC1	-9.5	-38.1*	2.2	-23.4	-0.2
CCOC(=O)c1ccc(NC(=O)c2nc(S(=O)(=O)Cc3ccccc3)ncc2Cl)cc1	-9.9	-45.2*	0.8	-7.7	0.2
CCc1cnc2c(c1SCC(=O)c1ccc(OC)cc1)c(=O)n(C)c(=O)n2C	-3.7	.	-2.1	-2.8	-0.5
Cn1c(C(=O)N2CCCC(C(=O)NCc3cccs3)C2)cc2sccc21 (stereo not drawn)	-10.6	3.7	2.5	2.5	-0.8
Cc1cccc(Nc2nnc(-c3ccc(C)c(S(=O)(=O)NCC4CCCO4)c3)c3ccccc23)c1 (stereo not drawn)	-12.9	-20.2	-0.6	-2.7	0.1
SMILES	TRHR enhancer	D1 antag	D1 agonist	D1 PAM	TRHR agonist
Cc1ccc(Cl)cc1NS(=O)(=O)c1ccc2oc(=O)c3ncn(C)c3c2c1	6.7	7.4	-1.5	-0.1	0.3
COc1ccc(NC(=O)Nc2ccccc2OCc2cc(=O)n3ccccc3n2)c(OC)c1	-5.5	-16.3	-0.9	-3.2	-0.6
COc1ccccc1NCC(O)Cn1c2ccccc2c2ccccc21 (stereo not drawn)	-6.8	-0.6	-0.6	1.6	0.2
O=C(Nc1cc(Cl)ccn1)C1CCN(S(=O)(=O)c2cccs2)CC1	0.1	-30.6*	5.4	-15.2	-0.3
COc1cc(CNC(C)c2ccccc2)cc(Cl)c1OCC(=O)Nc1ccccc1 (stereo not drawn)	-1.0	.	64.1*	-11.2	2.8
C=CCNC(=O)/C(=C/c1cn(-c2ccccc2)nc1-c1cccc([N+](=O)[O-])c1)NC(=O)c1ccccc1	4.3	-19.4	2.8	-1.0	-0.2
O=C(NCCCN1CCN(c2ccccc2F)CC1)Nc1ccccc1[N+](=O)[O-]	1.6	-53.8*	7.9	-13.8	-0.4
CC1=C(C)CC(C(=O)NCc2ccccn2)C(C(=O)O)C1 (stereo not drawn)	2.8	-91.4*	3.4	-4.5	0.9
CCN(c1ccccc1)S(=O)(=O)c1ccc(Cl)c(NC(=O)COC(=O)C2CC2C)c1 (stereo not drawn)	2.2	-31.1*	7.2	-3.0	-0.4
Cc1nn(-c2ccccc2)c2sc(C(=O)N3CCc4ccccc4C3)cc12	32.0*	5.0	12.0	5.6	-0.2
Cc1ccc(N2CCN(C(=O)c3cn(C)c4ccc(S(=O)(=O)N5CCCC5)cc4c3=O)CC2C)cc1 (stereo not drawn)	0.2	-82.4*	-0.2	2.9	-0.6
Cc1cc(-c2n[nH]c(=S)n2/N=C/c2ccc(C)o2)n[nH]1	39.8*	4.6	3.5	0.8	-0.2
Cc1c(NS(=O)(=O)c2cc(Br)cc3c2N(C(=O)C2CC2)CC3)c(=O)n(-c2ccccc2)n1C	3.3	6.1	1.8	-2.9	-0.2
Oc1c(C=Nc2ccc(Cl)cn2)sc2ccccc12	-2.0	-9.2	25.6	0.2	10.6
Cc1cccc(N2CCN(S(=O)(=O)c3ccc4c(c3)CCN4C(=O)CCC(=O)O)CC2)c1C	4.8	2.0	2.4	7.5	0.2
COc1ccc(C(=O)NCCN2CCOCC2)cc1S(=O)(=O)Nc1ccc(C)cc1	0.3	-35.9*	5.6	9.6	-0.1
COc1ccc(Nc2nc(-c3ccccc3)nc3ccccc23)c(OC)c1	-4.7	9.5	3.3	-5.4	0.4
O=C(Nc1cccc(C(=O)OCc2cc(=O)n3c4c(sc3n2)CCCC4)c1)c1cccc(F)c1	1.7	6.5	1.0	-0.1	0.0
CSc1ccc(CCNC(=O)c2cc3cc4cc(C)ccc4nc3s2)cc1	0.9	9.6	5.5	-4.3	0.3
NC(=O)CC(NC(=O)Cc1ccc(Br)cc1)c1ccc(NCCN2CCCC2)c([N+](=O)[O-])c1 (stereo not drawn)	1.7	-0.8	-0.5	-3.4	0.3
Cc1cc2nc(-c3ccc(NC(=O)C(C)C)cc3)oc2cc1C	-2.5	-32.8*	1.3	-2.4	0.3
Cc1ccc(S(=O)(=O)N2CCN(C(=O)CSc3nnc(-c4ccco4)o3)CC2)cc1	5.7	-40.4*	0.2	-7.8	-0.7
CC(C)CCNC(=S)Nc1ccc(Br)cc1	-2.1	-33.2*	13.2	-12.8	0.8
N=c1n(CCN2CCCCC2)c2ccccc2n1CC(O)c1ccc(Cl)c(Cl)c1 (stereo not drawn)	1.6	14.7	65.0*	-2.6	-0.7
Cc1cc(=O)n2nc(N3CCCC(C(=O)NCCCN4CCc5ccccc5C4)C3)sc2n1 (stereo not drawn)	3.8	-32.1*	5.1	-3.1	-0.4
